PubChem BioAssay AID2451 (National Center for Advancing Translational Sciences (NCATS), 2010)
Screen size: about 290,000 compounds; about 2,100 (0.72%) were called active. Not shown: some 4% with an inconclusive outcome. The list comes from a sample in which actives are over-represented; it also holds similar structures and randomly drawn compounds. Unmarked numbers belong to inactive results. The call rests on the fitted dose curve; in most records, active means well fitted inhibition curve with a large enough effect; inconclusive means small, poorly fitted or top-dose-only effect, or effect the other way; inactive means flat fitted curve, though single readings scatter.

target: Fructose-bisphosphate aldolase (Giardia intestinalis (strain ATCC 50803 / WB clone C6)) (UniProt A8B2U2); assay: qHTS Assay for Inhibitors of Fructose-1,6-bisphosphate Aldolase from Giardia Lamblia; conditions: purified Giardia FBPA; series mostly up to 59.6 µM; activity, negative = inhibition: at the top concentration; further: nearly all actives have a fitted effect of over 55% in size
Sequence (A8B2U2 whole entry, looked up): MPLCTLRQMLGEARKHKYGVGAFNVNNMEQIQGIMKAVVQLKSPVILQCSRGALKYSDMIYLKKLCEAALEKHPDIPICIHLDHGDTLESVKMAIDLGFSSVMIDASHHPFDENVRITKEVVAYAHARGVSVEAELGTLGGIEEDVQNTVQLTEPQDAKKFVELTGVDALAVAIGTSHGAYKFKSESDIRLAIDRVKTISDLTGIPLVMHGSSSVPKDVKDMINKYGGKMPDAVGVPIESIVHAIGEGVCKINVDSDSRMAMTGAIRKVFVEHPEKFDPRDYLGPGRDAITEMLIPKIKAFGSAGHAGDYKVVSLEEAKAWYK
Outline: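 40 nM FBPA preincubated 10 min at RT with compound (up to 57.5 uM final), then substrate plus GAPDH/TPI/NAD/arsenate coupling and diaphorase/resazurin added. Fluorescence read after 20 min at RT, 525/598 nm.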
On the % scale 0 is the no-effect control and ±100 the full control effect; potency means the concentration at half of the fitted maximal effect.

SMILES | activity, negative = inhibition [%] | Potency
CCNC(=O)CC1C(=O)N(c2ccc(OC)cc2)C(=O)N1CCOC (stereo not drawn) | -9.69 | 
Cc1nn(-c2ccccc2)c(Cl)c1/C=C/C(=O)c1ccc(O)cc1 | 1.27 | 
Nc1c(C(=O)NCc2ccccc2)nnn1Cc1cccc(Cl)c1 | -0.252 | 
CSc1n[nH]c(=S)n1N |  | 19.9 µM (active)
COc1ccc(Cl)cc1NC(=O)c1cccc(N2C(=O)C3CC=CCC3C2=O)c1 (stereo not drawn) | 2.26 | 
O=C(c1cc(C(=O)N2CCN(c3ccc(F)cc3)CC2)cc([N+](=O)[O-])c1)N1CCN(c2ccc(F)cc2)CC1 | 6.27 | 
CCc1ccc(NC(=O)N2CCc3ccccc3C2)cc1 | 5.4 | 
Cc1cc(C)c(NC(=O)CN2CCCCCC2)c(C)c1 | -2.14 | 
COc1ccc(CCNCc2c(-c3ccccc3)n(C)c3ccccc23)cc1 | -29.6 | 
COc1ccccc1C(=O)CSc1cccc[n+]1[O-] | 2 | 
Cc1nn(C)cc1N1C(=O)c2cccc3c(N)ccc(c23)C1=O | -6.4 | 
CCc1ccc(S(=O)(=O)N/N=C\c2ccc([N+](=O)[O-])o2)cc1 | -19.2 | 
O=C(c1cc(COc2ccc(F)cc2F)on1)N1CCOCC1 | -1.6 | 
Cc1cccc(NC(=S)N2CCC(c3nc4ccccc4s3)CC2)c1 | -0.249 | 
CCN1C(=O)c2cccc3c(N)ccc1c23 |  | 0.354 µM (active)
Cc1cccc([C@@H]2[C@@H]3C(=O)N(Cc4ccccc4)C(=O)[C@@H]3[C@]3(C)C(=O)N(c4ccc(Br)cc4)C(=O)N23)c1 | 16.2 | 
O=C1CCCN1CCCNC(=S)Nc1ccc(F)c(Cl)c1 |  | 14.1 µM (active)
CC(C)(c1ccccc1)c1ccc(OCCN)cc1 | 0.0143 | 
O=C(CNC(=O)COc1ccccc1)NCCc1ccccn1 | 5.88 | 
CCc1nnc(NC(=O)CSc2nnc(-c3ccncc3)n2Cc2ccccc2)s1 | 0.288 | 
C#CCN1C(=O)C(O)(CC(=O)c2cc(OC)ccc2OC)c2ccccc21 (stereo not drawn) | 0.87 | 
COc1ccc(C(=O)NC(C)CCc2ccccc2)c(OC)c1 (stereo not drawn) | -2.8 | 

SMILES | activity, negative = inhibition [%] | Potency
O=C(c1n[nH]c2c1CCC2)N1CCCC(Nc2cccc(F)c2)C1 (stereo not drawn) | -1.71 | 
Cc1c(Cl)cccc1NC(=S)NCC(O)c1ccccc1 (stereo not drawn) | 0.0635 | 
CC(C)CCn1c(=O)c2c(nc3n2CCCN3Cc2ccccc2)n(C)c1=O | 4.15 | 
O=C(CSc1cccc[n+]1[O-])c1ccc(-c2ccccc2)cc1 |  | 17.7 µM (active)
CCOc1ccccc1NC(=O)C1CCCN(S(=O)(=O)c2ccccc2)C1 (stereo not drawn) | -3.85 | 
Cc1ccc(OCC(=O)Nc2ccc3oc(=O)ccc3c2)cc1C | 10.4 | 
COc1ccccc1N(CC(=O)N/N=C(\C)c1ccccc1O)S(=O)(=O)c1ccc(C)cc1 | 2.65 | 
COc1ccc(CN2CCN(Cc3ccc(OC)c(OC)c3OC)CC2)cc1 |  | 14.1 µM (active)
CN(C)CCCn1c(=O)n(Cc2ccccc2)c(=O)c2c3c(sc21)CCCCC3 | 3.4 | 
Cc1nc2ccc(NC(=O)N3CCC(c4ccccc4)C3)cc2nc1C (stereo not drawn) | -21.7 | 
Nc1ccc2nc3c(=O)[nH]c(=S)[nH]c3nc2c1 |  | 3.54 µM (active)
O=CN1CCN(C(=O)c2ccc(Br)o2)CC1 | 3.01 | 
CCOc1cc(C2/C(=C(/O)c3ccc(S(=O)(=O)N4CCCCC4)cc3)C(=O)C(=O)N2CCOC)ccc1O (stereo not drawn) | 20.3 | 
CN1CCN(CCCCOc2ccccc2-c2ccccc2)CC1 |  | 19.9 µM (active)
CCS(=O)(=O)c1cc([N+](=O)[O-])c(Sc2ccccc2N)s1 |  | 15.8 µM (active)
CC(C)CN(Cc1c(O)ccc2c(=O)c(-c3ccccc3)coc12)CC(C)C | 8.57 | 
CN1CCN(Cc2ccc(OC(F)(F)F)cc2)CC1 | -8.47 | 
C=C(C)CNC(=S)N/N=C/c1ccccc1OCC(=O)O |  | 17.7 µM (active)
Cc1cnc(NC(=O)CSc2nnc(-c3ccccc3)n2Cc2ccccc2)s1 | 3.82 | 
Cc1cnc(NC(=O)c2ccc(Cl)nc2)s1 | -13.5 | 
Cc1ccc(SCC(CC(C)C)N2CCN(CCc3ccccc3)CCC2=O)cc1 (stereo not drawn) | 0.403 | 
